The values below come from the supplement of paper PMC6555819.

The subject of this assay is RARb homodimer (NR concentration 270 nM). Put plainly: PBM binding z-score (relative to random genomic background probes); higher = stronger binding; sequences stand for … in GC…GCGATTGACAGCGTAGAATGAAGG
The method, boiled down: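 For binding z-scores, the reference was random background probes on custom Agilent 4×180K protein-binding microarrays. These arrays were incubated 1 h with ligand-free nuclear receptor dimers in PBS pH 7.4, 2% milk, 0.02% Triton X-100, 1 mM DTT, 0.2 mg/mL BSA and 0.4 mg/ml salmon testes DNA. Fluorescence was scanned after antibody detection of each partner (one per run) and regression-normalized.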
Sequence ACTATTAGTTGAGACGAGGGCAACAGATAGGTTG yielded a PBM binding z-score of 1.17.
With CCTACTGGCCCAAAGGTCATTGATTCCAATGCTC the figure was 4.89; with CCTATTAGTTGACCATAAGGGCAACAGAAGCTCG, 1.77.
The result for GATACAGGGTTAGCTAGAGGCCAGAGTATGGAAA reads 0.99; that for CCTTACGGGTCACTCCAGGTTATAGCGTCGGAGT, 2.85; that for CCTTACGGGTCACTAACAGGTTATAGCATTTGGA, 3.17.
With TCTAGTAGATCAAGCAGGTTAAGAAAGCCTGAGT the figure was -0.158; with GCGACTGGGGCATCAGGAGGTTACCATAACTTAA, 1.59.
The sequence CCGACTGTGGCAAAGGTTACCATACTCAGTACGA returned a PBM binding z-score of 2.
In turn, CGTCCAAGGTCAAGGTCAGTGCAAGAGACTCGAA had a PBM binding z-score of 5.45.
With CCTACTGGGCCAAAGGTTATTGATTCCAATGCTC the figure was 1.57.
For the sequence ATCTCTAGGTAATACTCAGTTCAGTGAAGAACGC, the PBM binding z-score worked out at 1.14.
CCTACTGGGCCAAGGGTCATTGATTCCAATGCTC gave a PBM binding z-score of 3.11.
In turn, ATAAGTAGGTTAAGGGTCATTCAGGTTGGTTCGC showed a PBM binding z-score of 4.19.
The result for GGAACGAGGGCATTCGACTTGATAGCATGGCGAT reads 0.502; that for GGAACGAAGGCAAAGTTGATAGCATCTGTCGACG, -0.905.
The result for CGACCTAGGTCAAGGACAGTGAATCTCCGCACGC reads 3.02; that for CCGACTGGGGCATAGGTTACCATACTCAGTACGA, 0.786.
The result for TCATATAGGTATATGCTAGGTGAAAGTCCGATCT reads 0.347; that for TCTTGTAGATCAAAGTTTAAGAAAGCCGAAGCCT, 0.469.
CCTATTAGTTGACCAGAAGGGCAACCGAAGCTCG showed a PBM binding z-score of 1.88.
TCGAGTAGGTTAGGGGCATTAAGAATGGCGTCGA showed a PBM binding z-score of 0.787.
